# A number with no mark means an inactive call.
# What was measured:
# Assay in all cases: log2 ratio of Biotin-Ahx-Ub-VS probe labelling (fragment/DMSO); higher = less target engagement (more negative = stronger competition), active = hit call of the paper (q ≤ 0.05, log2 ratio ≤ -1)
# Settings in all cases: compound concentration: 200 uM; treatment time: 3 h
# ALG13 = target: T1, ALG13 (UniProt Q9NP73)
# T1 sequence (whole entry): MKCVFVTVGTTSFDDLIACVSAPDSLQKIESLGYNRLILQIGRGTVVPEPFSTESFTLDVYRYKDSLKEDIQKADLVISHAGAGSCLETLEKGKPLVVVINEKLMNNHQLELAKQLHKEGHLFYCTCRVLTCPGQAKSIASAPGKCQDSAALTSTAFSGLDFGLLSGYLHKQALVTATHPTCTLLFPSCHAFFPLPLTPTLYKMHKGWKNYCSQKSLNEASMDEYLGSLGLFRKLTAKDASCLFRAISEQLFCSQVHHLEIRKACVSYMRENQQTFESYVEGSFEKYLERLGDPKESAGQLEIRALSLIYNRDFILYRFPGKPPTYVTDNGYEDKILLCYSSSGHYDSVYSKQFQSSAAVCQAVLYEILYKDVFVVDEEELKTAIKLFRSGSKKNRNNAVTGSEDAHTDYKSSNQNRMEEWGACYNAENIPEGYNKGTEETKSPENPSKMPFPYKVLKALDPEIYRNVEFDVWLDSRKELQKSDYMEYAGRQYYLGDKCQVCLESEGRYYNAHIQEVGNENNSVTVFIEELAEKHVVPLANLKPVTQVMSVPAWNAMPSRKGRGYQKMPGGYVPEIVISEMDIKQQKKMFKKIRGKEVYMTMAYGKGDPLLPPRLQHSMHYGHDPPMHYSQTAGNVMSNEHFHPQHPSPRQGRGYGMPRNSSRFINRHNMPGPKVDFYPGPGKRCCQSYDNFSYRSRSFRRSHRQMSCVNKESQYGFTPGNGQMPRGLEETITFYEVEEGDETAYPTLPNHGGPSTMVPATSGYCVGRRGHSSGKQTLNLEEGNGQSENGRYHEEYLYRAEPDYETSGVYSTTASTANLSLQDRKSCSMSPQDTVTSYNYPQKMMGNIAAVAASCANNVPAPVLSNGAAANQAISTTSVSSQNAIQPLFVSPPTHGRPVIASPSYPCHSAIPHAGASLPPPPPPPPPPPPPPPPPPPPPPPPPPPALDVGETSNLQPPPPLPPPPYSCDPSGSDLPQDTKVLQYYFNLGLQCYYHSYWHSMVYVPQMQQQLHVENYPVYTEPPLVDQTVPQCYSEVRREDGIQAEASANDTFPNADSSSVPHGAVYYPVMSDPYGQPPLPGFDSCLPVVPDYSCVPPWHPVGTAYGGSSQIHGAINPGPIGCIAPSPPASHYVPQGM
# In short: (§1)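 Fragment (200 µM) or vehicle was incubated for 3 h with triplicate HEK293T lysate samples of 495 µg, which were then treated with Biotin-Ahx-Ub-VS at 0.5 µM final for 1 h. Labelled DUBs were enriched on NeutrAvidin, digested with LysC and trypsin, and analysed by diaPASEF LC-MS/MS. Values are average log2 fragment/vehicle ratios from an unpaired t-test on global-median-normalised Spectronaut label-free quantities, using proteins with ≥2 unique peptides.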
# ATXN3 = ATXN3 (UniProt P54252)
# Chain of ATXN3 (P54252 whole entry): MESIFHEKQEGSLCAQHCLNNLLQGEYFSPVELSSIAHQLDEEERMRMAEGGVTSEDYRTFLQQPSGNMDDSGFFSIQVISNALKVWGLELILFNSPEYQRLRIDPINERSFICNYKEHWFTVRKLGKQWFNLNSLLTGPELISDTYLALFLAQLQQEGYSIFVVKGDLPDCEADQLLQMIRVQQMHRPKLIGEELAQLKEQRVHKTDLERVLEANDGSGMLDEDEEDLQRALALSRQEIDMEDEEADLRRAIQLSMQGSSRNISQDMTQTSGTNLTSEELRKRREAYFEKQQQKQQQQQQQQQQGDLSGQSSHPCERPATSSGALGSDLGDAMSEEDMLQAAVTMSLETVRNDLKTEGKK
# In short: as §1
# BAP1 = target: T2, BAP1 (UniProt Q92560)
# T2 sequence (whole entry): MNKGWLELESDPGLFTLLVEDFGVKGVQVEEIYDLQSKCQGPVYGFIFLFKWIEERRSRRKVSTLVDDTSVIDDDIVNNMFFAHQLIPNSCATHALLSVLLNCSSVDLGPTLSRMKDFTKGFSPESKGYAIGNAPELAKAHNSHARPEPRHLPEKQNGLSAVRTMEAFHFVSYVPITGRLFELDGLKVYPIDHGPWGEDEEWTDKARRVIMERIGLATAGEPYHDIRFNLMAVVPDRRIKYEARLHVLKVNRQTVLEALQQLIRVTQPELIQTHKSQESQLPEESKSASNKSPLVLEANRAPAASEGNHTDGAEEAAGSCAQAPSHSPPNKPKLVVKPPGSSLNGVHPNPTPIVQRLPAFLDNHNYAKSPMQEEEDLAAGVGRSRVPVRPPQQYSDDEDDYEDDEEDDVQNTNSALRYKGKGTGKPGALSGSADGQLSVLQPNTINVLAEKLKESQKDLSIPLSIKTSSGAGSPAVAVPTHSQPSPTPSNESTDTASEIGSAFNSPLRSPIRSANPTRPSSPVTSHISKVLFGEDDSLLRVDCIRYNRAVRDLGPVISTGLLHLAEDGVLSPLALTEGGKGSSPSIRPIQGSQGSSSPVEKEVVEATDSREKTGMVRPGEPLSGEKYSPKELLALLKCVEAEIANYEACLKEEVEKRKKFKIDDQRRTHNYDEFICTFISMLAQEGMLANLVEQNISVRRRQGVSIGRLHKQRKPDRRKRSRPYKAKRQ
# In short: as §1
# EIF3F = EIF3F (UniProt O00303)
# Chain of EIF3F (O00303 whole entry): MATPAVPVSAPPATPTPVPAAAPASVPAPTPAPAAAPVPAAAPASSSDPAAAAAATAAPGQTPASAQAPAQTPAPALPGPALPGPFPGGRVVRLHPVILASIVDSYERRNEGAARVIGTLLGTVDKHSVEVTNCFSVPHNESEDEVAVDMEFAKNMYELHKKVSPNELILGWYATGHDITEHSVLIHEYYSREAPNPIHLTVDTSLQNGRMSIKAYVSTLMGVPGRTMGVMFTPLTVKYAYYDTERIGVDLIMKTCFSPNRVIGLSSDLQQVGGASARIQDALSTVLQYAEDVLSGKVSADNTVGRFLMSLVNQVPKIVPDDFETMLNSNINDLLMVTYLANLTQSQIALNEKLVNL
# In short: as §1
# EIF3H = EIF3H (UniProt O15372)
# Chain of EIF3H (O15372 whole entry): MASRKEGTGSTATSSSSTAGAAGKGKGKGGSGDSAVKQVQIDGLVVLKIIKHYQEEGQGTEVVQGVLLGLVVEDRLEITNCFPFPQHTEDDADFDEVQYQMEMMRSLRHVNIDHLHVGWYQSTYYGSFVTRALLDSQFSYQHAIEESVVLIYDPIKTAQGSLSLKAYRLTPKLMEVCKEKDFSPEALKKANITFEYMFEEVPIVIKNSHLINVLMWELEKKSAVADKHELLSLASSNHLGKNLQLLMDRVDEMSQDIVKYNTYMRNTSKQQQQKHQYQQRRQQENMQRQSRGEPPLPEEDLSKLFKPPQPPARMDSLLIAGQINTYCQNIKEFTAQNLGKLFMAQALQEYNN
# In short: as §1
# FAM105A = target: T3, FAM105A (UniProt Q9NUU6)
# T3 sequence (whole entry): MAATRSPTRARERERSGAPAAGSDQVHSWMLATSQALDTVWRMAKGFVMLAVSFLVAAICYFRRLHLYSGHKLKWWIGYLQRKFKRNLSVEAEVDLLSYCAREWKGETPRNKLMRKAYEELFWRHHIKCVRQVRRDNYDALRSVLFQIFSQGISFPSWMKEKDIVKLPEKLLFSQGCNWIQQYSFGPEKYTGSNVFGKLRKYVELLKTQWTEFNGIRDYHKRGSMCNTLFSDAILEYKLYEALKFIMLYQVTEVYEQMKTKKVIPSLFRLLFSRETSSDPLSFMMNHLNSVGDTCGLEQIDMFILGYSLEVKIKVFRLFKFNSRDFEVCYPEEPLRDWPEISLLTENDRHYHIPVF
# In short: as §1
# OTUB1 = OTUB1 (UniProt Q96FW1)
# Chain of OTUB1 (Q96FW1 whole entry): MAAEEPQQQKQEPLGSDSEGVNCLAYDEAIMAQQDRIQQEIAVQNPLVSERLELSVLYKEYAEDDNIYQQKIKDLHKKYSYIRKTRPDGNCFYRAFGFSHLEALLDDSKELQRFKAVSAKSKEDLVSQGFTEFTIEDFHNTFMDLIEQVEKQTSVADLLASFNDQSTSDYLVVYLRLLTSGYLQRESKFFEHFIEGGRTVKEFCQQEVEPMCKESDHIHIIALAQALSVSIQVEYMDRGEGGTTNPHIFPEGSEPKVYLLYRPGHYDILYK
# In short: as §1
# OTUD4 = target: T4, OTUD4 (UniProt Q01804)
# T4 sequence (whole entry): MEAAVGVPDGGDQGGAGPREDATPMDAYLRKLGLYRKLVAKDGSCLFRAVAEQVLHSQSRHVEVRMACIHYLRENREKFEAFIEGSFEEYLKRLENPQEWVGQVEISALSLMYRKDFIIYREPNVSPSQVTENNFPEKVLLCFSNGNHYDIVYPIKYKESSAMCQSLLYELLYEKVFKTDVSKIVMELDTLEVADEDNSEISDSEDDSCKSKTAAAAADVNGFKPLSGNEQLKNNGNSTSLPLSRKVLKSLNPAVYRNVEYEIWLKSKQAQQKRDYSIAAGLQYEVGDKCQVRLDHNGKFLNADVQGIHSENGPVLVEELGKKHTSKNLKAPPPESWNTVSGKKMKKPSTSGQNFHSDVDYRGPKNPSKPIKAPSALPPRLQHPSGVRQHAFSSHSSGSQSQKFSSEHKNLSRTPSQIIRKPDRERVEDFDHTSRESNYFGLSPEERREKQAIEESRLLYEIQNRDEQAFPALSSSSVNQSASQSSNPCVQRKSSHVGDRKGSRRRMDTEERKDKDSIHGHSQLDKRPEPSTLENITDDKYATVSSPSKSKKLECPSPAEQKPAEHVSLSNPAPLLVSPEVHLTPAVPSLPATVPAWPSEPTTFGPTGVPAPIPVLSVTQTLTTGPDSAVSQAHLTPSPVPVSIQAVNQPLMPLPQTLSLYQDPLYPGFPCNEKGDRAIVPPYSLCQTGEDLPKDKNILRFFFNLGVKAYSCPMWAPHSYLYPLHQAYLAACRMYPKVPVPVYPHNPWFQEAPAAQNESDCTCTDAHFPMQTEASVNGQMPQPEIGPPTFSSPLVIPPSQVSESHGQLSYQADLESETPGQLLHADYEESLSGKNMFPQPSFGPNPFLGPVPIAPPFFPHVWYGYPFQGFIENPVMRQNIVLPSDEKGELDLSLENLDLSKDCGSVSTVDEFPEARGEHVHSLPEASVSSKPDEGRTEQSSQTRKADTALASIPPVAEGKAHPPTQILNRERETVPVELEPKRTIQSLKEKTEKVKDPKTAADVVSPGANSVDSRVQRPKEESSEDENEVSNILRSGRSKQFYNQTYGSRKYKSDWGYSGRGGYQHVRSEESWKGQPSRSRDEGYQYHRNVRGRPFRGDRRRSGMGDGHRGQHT
# In short: as §1
# OTUD5 = target: T5, OTUD5 (UniProt Q96G74)
# T5 sequence (whole entry): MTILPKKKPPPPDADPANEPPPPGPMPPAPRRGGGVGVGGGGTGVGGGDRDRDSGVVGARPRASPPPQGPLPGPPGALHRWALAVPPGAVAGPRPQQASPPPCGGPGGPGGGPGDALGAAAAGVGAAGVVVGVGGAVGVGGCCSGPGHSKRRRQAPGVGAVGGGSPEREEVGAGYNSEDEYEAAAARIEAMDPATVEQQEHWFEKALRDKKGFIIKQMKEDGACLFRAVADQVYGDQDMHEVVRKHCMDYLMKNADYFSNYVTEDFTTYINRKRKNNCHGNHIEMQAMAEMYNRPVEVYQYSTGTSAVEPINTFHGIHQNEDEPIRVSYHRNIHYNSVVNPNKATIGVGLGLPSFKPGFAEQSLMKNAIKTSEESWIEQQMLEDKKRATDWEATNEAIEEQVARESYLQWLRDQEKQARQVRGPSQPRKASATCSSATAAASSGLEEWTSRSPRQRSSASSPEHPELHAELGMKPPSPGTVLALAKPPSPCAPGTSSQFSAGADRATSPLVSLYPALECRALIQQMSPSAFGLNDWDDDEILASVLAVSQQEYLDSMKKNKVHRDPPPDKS
# In short: as §1
smiles,measurement,setting,value
O=C(CCl)NCCc1cccc2ccccc12,log2 ratio of Biotin-Ahx-Ub-VS probe labelling,ALG13,-0.35
same,log2 ratio of Biotin-Ahx-Ub-VS probe labelling,ATXN3,0.214
same,log2 ratio of Biotin-Ahx-Ub-VS probe labelling,BAP1,-1.22 (active)
same,log2 ratio of Biotin-Ahx-Ub-VS probe labelling,EIF3F,0.273
same,log2 ratio of Biotin-Ahx-Ub-VS probe labelling,EIF3H,0.236
same,log2 ratio of Biotin-Ahx-Ub-VS probe labelling,FAM105A,0.159
same,log2 ratio of Biotin-Ahx-Ub-VS probe labelling,OTUB1,0.162
same,log2 ratio of Biotin-Ahx-Ub-VS probe labelling,OTUD4,0.0626
same,log2 ratio of Biotin-Ahx-Ub-VS probe labelling,OTUD5,0.0474

# Source: the supplement of paper PMC11732987, “Enantioselective OTUD7B fragment discovery through chemoproteomics screening and high-throughput optimisation” (Communications Chemistry, 2025)
